Bioassay records: PubChem, The Scripps Research Institute Molecular Screening Center
FBW7 act: human FBW7 E3 ligase activation, primary screen | Q969H0 | AlphaScreen FBW7–phospho-cyclin E peptide binding, activator screen | normalized activity (activation), % at 26.1 µM | actives 0.13% (n = 650,000); in the data active = normalized activity above about 1.9%;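 note: purified mutant Fbw7 with reduced substrate affinity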
TEAD-YAP inh: TEAD-YAP interaction inhibition. actives 1.4% (n = 640,000). HEK-TIYL cells, TEAD-Gal4/YAP UAS-luciferase luminescence. inhibition, % at 9.12 µM; in the data active = inhibition above about 32%
GPR151 activ: human GPR151 activation; Q8TDV0; PathHunter beta-arrestin GPR151 cells, luminescence; activation, % at 11.2 µM; actives 1% (n = 650,000); AID 1508602; in the data active = activation above about 4.9%
MITF inh: human MITF inhibition, primary screen. AlphaScreen MITF homodimerization, bead proximity signal. actives 0.91% (n = 650,000). inhibition, % at 2.6 µM. O75030; in the data active = inhibition above about 50%
Numbers stand for hits. Most compounds without a hit are left out; they make up all but 3.5% or so of the library.

What do the screens show for `COc1ccc(-n2ncc3c(Nc4cc(Cl)ccc4OC)ncnc32)cc1`?
FBW7 act: inactive; TEAD-YAP inh: 41; GPR151 activ: inactive; MITF inh: inactive

How did CCC(CO)Nc1ccc2ncc(-c3ccco3)n2n1 (centres undefined) do in these assays?
FBW7 act: inactive; TEAD-YAP inh: 33; GPR151 activ: inactive; MITF inh: inactive

How did COc1cc(Nc2nc(Nc3cccnc3)nc3c2ncn3-c2ccsc2)cc(OC)c1OC do in these assays?
FBW7 act: inactive; TEAD-YAP inh: inactive; GPR151 activ: inactive; MITF inh: inactive

How did COCCNc1ccnc2c(-c3ccc(F)c(Cl)c3)cnn12 do in these assays?
FBW7 act: 1.9; TEAD-YAP inh: inactive; GPR151 activ: inactive; MITF inh: inactive

Results for CCOc1ccccc1NC(=S)N(CCOC)C(C)c1ccccn1 (centres undefined) ?
FBW7 act: inactive; TEAD-YAP inh: inactive; GPR151 activ: inactive; MITF inh: inactive

How did CCOC(=O)C1=C(O)/C(=C/c2ccc(N(CC)CC)cc2OC)SC1=Nc1ccc(OC)cc1 do in these assays?
FBW7 act: inactive; TEAD-YAP inh: inactive; GPR151 activ: inactive; MITF inh: inactive

Results for COc1cc(NC(=S)NC(=O)/C=C/c2ccco2)ccc1NC(=O)c1ccco1 ?
FBW7 act: inactive; TEAD-YAP inh: 48.8; GPR151 activ: inactive; MITF inh: inactive

What do the screens show for `CC1(Cc2cccc(C#N)c2)C(=O)Nc2ccc(-c3cccnc3)cc21` (centres undefined)?
FBW7 act: inactive; TEAD-YAP inh: 45; GPR151 activ: inactive; MITF inh: inactive

What do the screens show for `O=C(c1cc(S(=O)(=O)N2CCc3ccccc32)ccc1F)N1CCN(Cc2ccccc2)CC1`?
FBW7 act: inactive; TEAD-YAP inh: inactive; GPR151 activ: inactive; MITF inh: inactive

What do the screens show for `COc1ccc(-n2nc(C(=O)NCC(=O)N3CCC(Cc4ccccc4)CC3)c3ccccc3c2=O)cc1`?
FBW7 act: inactive; TEAD-YAP inh: 33; GPR151 activ: inactive; MITF inh: inactive

How did FC(F)(F)c1ccc(Nc2nc(Nc3ccc(N4CCOCC4)cc3)c3ncn(-c4ccsc4)c3n2)cc1 do in these assays?
FBW7 act: inactive; TEAD-YAP inh: inactive; GPR151 activ: inactive; MITF inh: inactive

How did CCOc1ccc(NC(=O)Cn2cc(C(=O)c3ccccc3)c(=O)c3cc(Cl)ccc32)cc1 do in these assays?
FBW7 act: 2.7; TEAD-YAP inh: inactive; GPR151 activ: inactive; MITF inh: inactive

What do the screens show for `CCCn1c(O)c(C2=NC(=S)NC2=O)c2ccccc21`?
FBW7 act: inactive; TEAD-YAP inh: inactive; GPR151 activ: inactive; MITF inh: inactive

What do the screens show for `CC(=O)NC(c1ccc(F)cc1)c1ccc2cccnc2c1O` (centres undefined)?
FBW7 act: inactive; TEAD-YAP inh: 85; GPR151 activ: inactive; MITF inh: inactive

Results for Cc1ccc(-c2c(Nc3cccc(F)c3)c(=O)c2=O)cc1 ?
FBW7 act: inactive; TEAD-YAP inh: 50; GPR151 activ: inactive; MITF inh: inactive

What do the screens show for `O=C(Nc1nc2c(s1)CCCC2)c1ccccc1Cl`?
FBW7 act: inactive; TEAD-YAP inh: 45; GPR151 activ: inactive; MITF inh: inactive

Results for COc1ccc(-n2ncc3c(NC(C)(C)C)ncnc32)cc1 ?
FBW7 act: inactive; TEAD-YAP inh: 36; GPR151 activ: inactive; MITF inh: inactive

What do the screens show for `Cc1cccc(C(=O)Nc2c(C(=O)N3CCN(C)CC3)cnn2-c2ccccc2)c1`?
FBW7 act: 2.3; TEAD-YAP inh: inactive; GPR151 activ: inactive; MITF inh: inactive

What do the screens show for `CC(=O)N1CCSc2cc(S(=O)(=O)N3CCC(Cc4ccccc4)CC3)ccc21`?
FBW7 act: inactive; TEAD-YAP inh: 55; GPR151 activ: inactive; MITF inh: inactive

Results for Cc1ncn(-c2ccc(Nc3ncc4cccc(-c5ccn(C)n5)c4n3)cc2)n1 ?
FBW7 act: inactive; TEAD-YAP inh: 62; GPR151 activ: inactive; MITF inh: inactive

How did CCOc1cc(/C=C2\SC(N)=NC2=O)ccc1OCC(=O)NCc1ccccc1 do in these assays?
FBW7 act: inactive; TEAD-YAP inh: 32; GPR151 activ: inactive; MITF inh: inactive

How did CC(=O)N=c1sc(-c2ccccc2)c2c(=O)[nH]c3ccccc3n12 do in these assays?
FBW7 act: inactive; TEAD-YAP inh: inactive; GPR151 activ: inactive; MITF inh: inactive

What do the screens show for `O=C1c2cccc([N+](=O)[O-])c2C(=O)N1c1ccc(Oc2ccc3ccccc3c2)cc1`?
FBW7 act: inactive; TEAD-YAP inh: inactive; GPR151 activ: inactive; MITF inh: inactive

Results for O=C1CCCN1CCCNc1cc(Cl)ncn1 ?
FBW7 act: inactive; TEAD-YAP inh: inactive; GPR151 activ: inactive; MITF inh: inactive

How did COc1ccc(N2C(N)=C(C#N)C(c3ccc(OC)c(OC)c3)C3=C2CCCC3=O)cc1 (centres undefined) do in these assays?
FBW7 act: inactive; TEAD-YAP inh: 62; GPR151 activ: inactive; MITF inh: inactive

What do the screens show for `Cc1ccc2nc(-c3cc4ccccc4oc3=N)[nH]c2c1`?
FBW7 act: inactive; TEAD-YAP inh: 93; GPR151 activ: inactive; MITF inh: inactive
